Laboratory results reported in PubChem BioAssay (NCI).
This is part of a sample that, as a whole, favours compounds with a hit. Of some 83,000 tested, about 20% had one in any assay.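 Method: cells in 96-well plates; compound added at one concentration; 48 h incubation; percent growth measured; values under 10 scored active.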 The source made the active and inactive calls.

Legend:
Assay in all cases: NCI-60 one-dose screen, 48 h (100 = growth as untreated, 0 = no growth, -100 = all killed)
SK-MEL-2 melanoma = conditions: 10 µM unless noted
EKVX NSCLC = conditions: 10 µM unless noted
SN12C renal = conditions: 10 µM unless noted
UO-31 renal = conditions: 10 µM unless noted
ACHN renal = conditions: 10 µM unless noted
CAKI-1 renal = conditions: 10 µM unless noted
A498 renal = conditions: 10 µM
HL-60(TB) leukemia = conditions: 10 µM unless noted
CCRF-CEM leukemia = conditions: 10 µM unless noted
MOLT-4 leukemia = conditions: 10 µM unless noted
SR leukemia = conditions: 10 µM unless noted
RPMI-8226 leukemia = conditions: 10 µM unless noted
OVCAR-8 ovarian = conditions: 10 µM unless noted
OVCAR-5 ovarian = conditions: 10 µM unless noted
OVCAR-4 ovarian = conditions: 10 µM unless noted
SK-OV-3 ovarian = conditions: 10 µM unless noted
IGROV1 ovarian = conditions: 10 µM unless noted
OVCAR-3 ovarian = conditions: 10 µM unless noted
TK-10 renal = conditions: 10 µM unless noted
HS 578T breast = conditions: 10 µM unless noted

Measured: growth

CCOc1ccc(/C=C/[N+](=O)[O-])cc1
active: RPMI-8226 leukemia -36.4%
inactive: SK-MEL-2 melanoma 101% | EKVX NSCLC 93.7% | SN12C renal 94.5% | UO-31 renal 71.1% | ACHN renal 96.3% | CAKI-1 renal 101% | A498 renal 78.1% | HL-60(TB) leukemia 105% | CCRF-CEM leukemia 90.6% | MOLT-4 leukemia 118% | SR leukemia 67.5% | OVCAR-8 ovarian 101% | OVCAR-5 ovarian 89.8% | OVCAR-4 ovarian 87.9% | SK-OV-3 ovarian 111% | IGROV1 ovarian 86.5% | OVCAR-3 ovarian 86.3%

CCOP1(=O)CC(C)=C(Cl)C(P(=O)(OCC)OCC)C1 (stereo unspecified)
active: CCRF-CEM leukemia -27.5%
inactive: SK-MEL-2 melanoma 104% | EKVX NSCLC 109% | SN12C renal 101% | TK-10 renal 135% | ACHN renal 110% | CAKI-1 renal 110% | A498 renal 103% | HL-60(TB) leukemia 107% | MOLT-4 leukemia 106% | RPMI-8226 leukemia 107% | OVCAR-8 ovarian 84.3% | OVCAR-5 ovarian 82.9% | OVCAR-4 ovarian 92.4% | SK-OV-3 ovarian 98.8% | OVCAR-3 ovarian 94.5% | HS 578T breast 103%

C#Cc1ccc2c(c1)C(c1ccccc1F)=NCC(=O)N2C
inactive: SK-MEL-2 melanoma 19.4% | EKVX NSCLC 48.9% | UO-31 renal 72.5% | TK-10 renal 75.5% | ACHN renal 56.9% | A498 renal 19.2% | HL-60(TB) leukemia 10.2% | CCRF-CEM leukemia 58.8% | MOLT-4 leukemia 42.8% | SR leukemia 37.8% | RPMI-8226 leukemia 71.9% | OVCAR-8 ovarian 63.9% | OVCAR-5 ovarian 85.5% | OVCAR-4 ovarian 84.9% | SK-OV-3 ovarian 34% | OVCAR-3 ovarian 12.1% | HS 578T breast 64.1%

COC(=O)[C@@H](C)C[C@H](Cc1ccccc1)NC(=O)c1csc([C@@H](C[C@H](C(C)C)N(C)C(=O)C2(NC(=O)[C@H]3CCCCN3C)CC2)OC(C)=O)n1
inactive: SK-MEL-2 melanoma 34.1% | EKVX NSCLC 29.1% | SN12C renal 31.3% | UO-31 renal 48% | ACHN renal 32.4% | CAKI-1 renal 59.8% | SR leukemia 11% | RPMI-8226 leukemia 12.8% | OVCAR-8 ovarian 23.3% | OVCAR-5 ovarian 20.3% | SK-OV-3 ovarian 19.1% | IGROV1 ovarian 27.1% | HS 578T breast 12%
active: A498 renal -5.45% | HL-60(TB) leukemia -46.1% | CCRF-CEM leukemia 3.37% | MOLT-4 leukemia 9.45% | OVCAR-3 ovarian -16.4%

N/C(=N/N=C/c1ccncc1)N[N+](=O)[O-]
inactive: SK-MEL-2 melanoma 104% | SN12C renal 95.8% | UO-31 renal 93.8% | TK-10 renal 94.1% | ACHN renal 101% | CAKI-1 renal 99.2% | A498 renal 86.3% | HL-60(TB) leukemia 109% | CCRF-CEM leukemia 101% | SR leukemia 90.9% | RPMI-8226 leukemia 106% | OVCAR-8 ovarian 103% | OVCAR-5 ovarian 94.2% | OVCAR-4 ovarian 103% | SK-OV-3 ovarian 111% | IGROV1 ovarian 108% | OVCAR-3 ovarian 113% | HS 578T breast 106%

CCCCCCCC[N+](C)(CCCCCCCC)CCCCCCCC
active: SK-MEL-2 melanoma -94.1% | SN12C renal -86.5% | UO-31 renal -100% | TK-10 renal -100% | ACHN renal -93.6% | CAKI-1 renal -98.6% | A498 renal -100% | OVCAR-8 ovarian -100% | OVCAR-5 ovarian -100% | OVCAR-4 ovarian -94.1% | SK-OV-3 ovarian -97.8% | OVCAR-3 ovarian -100% | HS 578T breast -66.6%
inactive: CCRF-CEM leukemia 85.7% | MOLT-4 leukemia 37.4% | SR leukemia 28.1% | RPMI-8226 leukemia 44.2%

CC(=O)OC1CCC2C3CCC4=C/C(=N/OC(=O)c5ccc(N(CCCl)CCCl)cc5)CCC4(C)C3CC(C)C12 (stereo unspecified)
active: UO-31 renal -32% | SR leukemia -7.87% | IGROV1 ovarian -59.1%
inactive: SK-MEL-2 melanoma 104% | SN12C renal 72.6% | TK-10 renal 92.6% | ACHN renal 58.1% | CAKI-1 renal 73.9% | A498 renal 63.3% | HL-60(TB) leukemia 33.7% | CCRF-CEM leukemia 14.8% | MOLT-4 leukemia 57.7% | RPMI-8226 leukemia 70.8% | OVCAR-8 ovarian 54.5% | OVCAR-5 ovarian 101% | OVCAR-4 ovarian 72% | SK-OV-3 ovarian 114% | OVCAR-3 ovarian 59.7% | HS 578T breast 26.3%

NC1CC2CCCCC2CC1(O)c1ccccc1 (stereo unspecified)
inactive: SK-MEL-2 melanoma 100% | SN12C renal 101% | UO-31 renal 83.9% | TK-10 renal 96.6% | ACHN renal 104% | CAKI-1 renal 107% | A498 renal 89.8% | HL-60(TB) leukemia 91.1% | CCRF-CEM leukemia 96% | MOLT-4 leukemia 85.7% | SR leukemia 90.7% | RPMI-8226 leukemia 93.6% | OVCAR-8 ovarian 98.6% | OVCAR-5 ovarian 95.4% | SK-OV-3 ovarian 107% | IGROV1 ovarian 102% | OVCAR-3 ovarian 109% | HS 578T breast 102%

C=CC12CCN(CC1)C(C(O)c1ccnc3ccc(OC)cc13)C2 (stereo unspecified)
active: RPMI-8226 leukemia 4.37%
inactive: SK-MEL-2 melanoma 97.3% | SN12C renal 83.5% | UO-31 renal 48.3% | TK-10 renal 88.4% | ACHN renal 80.4% | CAKI-1 renal 69.8% | A498 renal 56.9% | HL-60(TB) leukemia 60.7% | CCRF-CEM leukemia 75.8% | MOLT-4 leukemia 67.8% | SR leukemia 37.1% | OVCAR-8 ovarian 92.3% | OVCAR-5 ovarian 88.4% | OVCAR-4 ovarian 76.9% | SK-OV-3 ovarian 89.2% | IGROV1 ovarian 81.4% | OVCAR-3 ovarian 93.7% | HS 578T breast 90.4%

O=C1C=C(N2C3C4CCC(C4)C32)C(=O)C=C1c1ccccc1 (stereo unspecified)
inactive: SK-MEL-2 melanoma 87.8% | SN12C renal 93.8% | UO-31 renal 90.8% | TK-10 renal 142% | ACHN renal 73.4% | CAKI-1 renal 58% | A498 renal 49.3% | HL-60(TB) leukemia 44.8% | RPMI-8226 leukemia 53.1% | OVCAR-8 ovarian 72.4% | OVCAR-5 ovarian 102% | OVCAR-4 ovarian 48% | SK-OV-3 ovarian 88.9% | OVCAR-3 ovarian 74.5% | HS 578T breast 102%
active: CCRF-CEM leukemia 0.362% | MOLT-4 leukemia 2.18% | SR leukemia 0.878%

ClCCN(CCCl)c1ccc(OCc2ccccc2)cc1
inactive: SK-MEL-2 melanoma 114% | SN12C renal 30.8% | UO-31 renal 38.6% | TK-10 renal 96.3% | ACHN renal 17.7% | CAKI-1 renal 11.4% | A498 renal 68.9% | HL-60(TB) leukemia 10.6% | CCRF-CEM leukemia 14.4% | MOLT-4 leukemia 11.7% | RPMI-8226 leukemia 64.8% | OVCAR-8 ovarian 55.8% | OVCAR-5 ovarian 89% | OVCAR-4 ovarian 78.7% | SK-OV-3 ovarian 65.2% | IGROV1 ovarian 76.7% | OVCAR-3 ovarian 78% | HS 578T breast 96.6%
active: SR leukemia -8.12%

CCC1CN1CCCCN1CC1CC (stereo unspecified)
inactive: SK-MEL-2 melanoma 118% | SN12C renal 95.2% | UO-31 renal 92.6% | TK-10 renal 104% | ACHN renal 100% | CAKI-1 renal 99.6% | A498 renal 115% | MOLT-4 leukemia 108% | SR leukemia 104% | RPMI-8226 leukemia 102% | OVCAR-8 ovarian 101% | OVCAR-5 ovarian 102% | OVCAR-4 ovarian 102% | SK-OV-3 ovarian 110% | IGROV1 ovarian 102% | OVCAR-3 ovarian 107%

CC(C)=CCC/C(C)=C/C=N\N=C(/N)N[N+](=O)[O-]
inactive: SK-MEL-2 melanoma 92.9% | SN12C renal 100% | UO-31 renal 69.7% | TK-10 renal 87.4% | ACHN renal 109% | CAKI-1 renal 84.9% | A498 renal 83.9% | HL-60(TB) leukemia 113% | CCRF-CEM leukemia 93.3% | MOLT-4 leukemia 90.9% | SR leukemia 83.6% | RPMI-8226 leukemia 93.6% | OVCAR-8 ovarian 104% | OVCAR-5 ovarian 103% | OVCAR-4 ovarian 93.4% | SK-OV-3 ovarian 98.9% | IGROV1 ovarian 99.5% | OVCAR-3 ovarian 101% | HS 578T breast 99.8%

CCCc1cc(O)c2c3c(c(=O)oc2c1)CN(C)CC3
inactive: SK-MEL-2 melanoma 97.7% | SN12C renal 39.1% | UO-31 renal 22.7% | TK-10 renal 47.3% | ACHN renal 44.6% | A498 renal 15.4% | CCRF-CEM leukemia 18.8% | MOLT-4 leukemia 27% | SR leukemia 15.8% | RPMI-8226 leukemia 28.4% | OVCAR-8 ovarian 32.3% | OVCAR-5 ovarian 55.9% | OVCAR-4 ovarian 56.3% | SK-OV-3 ovarian 26.8% | IGROV1 ovarian 32.7% | HS 578T breast 45.7%
active: CAKI-1 renal 4.68% | HL-60(TB) leukemia 6% | OVCAR-3 ovarian -3.56%

Cc1ccc(S(=O)(=O)F)cc1C(=O)O
inactive: SK-MEL-2 melanoma 105% | SN12C renal 99.1% | UO-31 renal 91.9% | TK-10 renal 107% | ACHN renal 101% | CAKI-1 renal 93.9% | A498 renal 132% | HL-60(TB) leukemia 104% | CCRF-CEM leukemia 97.2% | MOLT-4 leukemia 99.6% | SR leukemia 103% | RPMI-8226 leukemia 100% | OVCAR-8 ovarian 116% | OVCAR-5 ovarian 102% | OVCAR-4 ovarian 110% | SK-OV-3 ovarian 88.3% | IGROV1 ovarian 102% | OVCAR-3 ovarian 109% | HS 578T breast 112%

O=C(c1ccccc1O)c1[nH]c(Cl)c(Cl)c1-n1c(C(=O)c2ccccc2O)cc(Cl)c1Cl
active: SK-MEL-2 melanoma -36.9% | SN12C renal -14.2% | UO-31 renal -3.72% | TK-10 renal 6.68% | ACHN renal -9.76% | CAKI-1 renal -11.1% | A498 renal -33.3% | CCRF-CEM leukemia 3.92% | MOLT-4 leukemia -1.12% | SR leukemia 8.12% | RPMI-8226 leukemia -30.1% | OVCAR-8 ovarian 8.28% | SK-OV-3 ovarian -5.75% | HS 578T breast -16.9%
inactive: OVCAR-5 ovarian 18.5% | OVCAR-4 ovarian 14.5% | IGROV1 ovarian 23%

O=C1CCC2(O)[C@@H]3Cc4ccc(O)c5c4[C@]2(CCN3Cc2ccoc2)C1O5 (stereo partly specified)
inactive: SK-MEL-2 melanoma 106% | SN12C renal 97.9% | UO-31 renal 78.8% | TK-10 renal 102% | ACHN renal 98% | CAKI-1 renal 99.3% | A498 renal 108% | HL-60(TB) leukemia 95% | CCRF-CEM leukemia 98.5% | MOLT-4 leukemia 101% | SR leukemia 95.4% | RPMI-8226 leukemia 101% | OVCAR-8 ovarian 102% | OVCAR-5 ovarian 98.7% | SK-OV-3 ovarian 105% | IGROV1 ovarian 112% | OVCAR-3 ovarian 107% | HS 578T breast 105%

C[C@]12C[C@@H](CO)[C@H](O)C[C@@H]1CC[C@@H]1[C@@H]2CC[C@]2(C)[C@@H](O)CC[C@@H]12
inactive: SK-MEL-2 melanoma 86% | SN12C renal 106% | UO-31 renal 89.6% | TK-10 renal 103% | ACHN renal 101% | CAKI-1 renal 94.1% | A498 renal 95.1% | HL-60(TB) leukemia 71% | SR leukemia 79.4% | RPMI-8226 leukemia 91.9% | OVCAR-8 ovarian 96.8% | OVCAR-5 ovarian 104% | SK-OV-3 ovarian 106% | IGROV1 ovarian 105% | OVCAR-3 ovarian 101%
